This is a sample that favours compounds with a hit; in the whole collection about 7.5% have one here.
HCMV antiviral: inhibitors of human cytomegalovirus; HFF cells, HCMV-luciferase reporter, 72 h; active compounds read low; activity change, negative = inhibition, % at 57.5 µM; 410,000 compounds, 4.5% hits; in the data active = activity change below about -60%; inconclusive = no clear call, values can overlap the other calls; inactive = above about -39%
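Human foreskin fibroblasts infected with luciferase-reporter HCMV at MOI 1 PFU/cell, compounds at two doses. Luciferase measured 72 h post infection; normalized to buffer-only basal and Salinomycin (10uM) controls.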
Vaccinia mCherry: inhibitors of vaccinia virus infection (mCherry reporter signal) | Vaccinia virus mCherry reporter infection, fluorescence | Potency, µM (highest dose often 36.5 µM), for inactives: top-dose activity change, negative = inhibition, hits mostly inhibitors | 310,000 compounds, 0.63% hits; calls by dose curve; tested in A549 cells; also: potency is read from the fitted curve at half-maximal effect; nearly all actives have a fitted effect of over 35% in size
VACV Venus inh: inhibitors of vaccinia virus (Venus reporter); Vaccinia virus Venus reporter expression, fluorescence; Potency, µM (series often up to 36.5 µM), for inactives: at the highest dose activity change, negative = inhibition, hits mostly inhibitors; 330,000 compounds, 0.46% hits; AID 720580; calls by dose curve; tested in A549 cells; also: potency is read from the fitted curve at half-maximal effect; nearly all actives have a fitted effect of over 30% in size
FBPA Giardia inh: blocks Giardia fructose-bisphosphate aldolase activity; A8B2U2; 290,000 compounds, 0.71% hits; Potency, µM (top dose mostly 59.6 µM), for inactives: at the top dose activity, negative = inhibition, usual class: inhibitors; purified Giardia FBPA; AID 2451; also: potency is read from the fitted curve at half-maximal effect; nearly all actives have a fitted effect of over 55% in size
Target sequence (A8B2U2 whole entry, looked up): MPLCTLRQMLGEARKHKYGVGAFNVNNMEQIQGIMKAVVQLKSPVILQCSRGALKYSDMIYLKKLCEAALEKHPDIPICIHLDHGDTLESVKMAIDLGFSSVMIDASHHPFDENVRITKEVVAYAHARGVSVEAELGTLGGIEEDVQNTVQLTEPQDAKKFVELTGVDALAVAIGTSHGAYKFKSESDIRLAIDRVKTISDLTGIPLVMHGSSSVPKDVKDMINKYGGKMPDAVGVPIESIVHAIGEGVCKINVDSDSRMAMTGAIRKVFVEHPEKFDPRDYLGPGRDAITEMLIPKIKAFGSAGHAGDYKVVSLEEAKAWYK
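Giardia FBPA (40 nM reagent) was preincubated 10 min at RT with compound (up to 57.5 uM final), then substrate plus GAPDH/TPI/NAD/arsenate coupling system with diaphorase/resazurin was added; resorufin fluorescence (525/598 nm) was read after 20 min.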
FMDV antiviral: antivirals against foot and mouth disease virus. FMDV antiviral cell-based qHTS. Potency, µM (series often up to 57.9 µM), inactives show at the highest dose activity change, negative = inhibition, actives largely listed as inhibitors. 410,000 compounds, 1.2% hits; calls by dose curve; tested in HEK293T cells; also: read-out not given here; potency is read from the fitted curve at half-maximal effect; nearly all actives have a fitted effect of over 45% in size
HCV inh: inhibitors of hepatitis C virus infection. AID 651820. Huh7.5.1 HCVcc-Cre infection, luciferase reporter, 44 h. 340,000 compounds, 3.4% hits. Potency, µM (highest dose often 41.8 µM), for inactives: at the top dose activity change, negative = inhibition, hits mostly inhibitors; also: potency is read from the fitted curve at half-maximal effect
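Luciferase read-out (15 sec integration) after a 15 min room-temperature substrate step quantifies HCVcc-Cre infection. Cells, 1,000 per well, had compound added 4 h post-plating, then virus at ~0.5 moi, and were cultured 44 h.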
* = called active by the depositor; i = inactive; ? = inconclusive; nt = no result shown; ! = not confirmed by another sample; [ ] = another dose, or the depositor's remark. Unless noted, calls follow the shape of the dose curve; as a rule, active = well fitted curve in the direction sought with a large enough effect; inconclusive = small, poorly fitted or top-dose-only effect, or another doubt; inactive = no such curve, though single readings can be large; an effect the other way counts as inactive or inconclusive. % is scaled to controls: 0 for no effect and ±100 for the full control effect.

SMILES	HCMV antiviral	Vaccinia mCherry	VACV Venus inh	FBPA Giardia inh	FMDV antiviral	HCV inh
COCC(=O)N1CCC2(CC1)CN(c1ccncc1)C2	nt	nt	nt	-0.1%	-11.2%	nt
O=C(NCCC1=CCCCC1)C1CCN(S(=O)(=O)c2ccccc2)CC1	-5.3	-11.0%	1.8%	4.9%	-6.5%	8.2%
COc1ccc2[nH]c3c(c2c1)CCN1C(=O)C(CC(=O)NCCc2ccccn2)C[C@H](C(=O)N2CCCCC2)[C@@]31CCc1ccccc1 (stereo partly drawn)	-7.0	?	-28.4%	nt	6.8%	7.94µM*
CC1CC(=O)c2c(cc3c(-c4c(O)cc(O)c5c(O)c6c(cc45)OC(C)CC6=O)c(O)cc(O)c3c2O)O1 (stereo not drawn)	nt	10µM*	14.1µM*	-27.3%	35.5µM*	4.47µM*
N#Cc1c(-c2ccc(F)cc2)nc2n(c1=O)CCS2	-17.2	nt	nt	3.1%	1.4%	22.4µM*
O=C(Nc1cccc(Cl)c1)c1ccc(OC(=S)N2CCOCC2)cc1	?	-12.1%	-13.9%	-0.3%	8.7%	12.6µM*
CCCCCC(=O)Nc1nc(C)c(-c2csc(Nc3ccc(Cl)cc3)n2)s1	?	?	?	0.0%	-7.9%	-21.6%
COCCN(C(=S)Nc1cc(C)cc(C)c1)C(C)c1ccco1 (stereo not drawn)	-14.3	nt	nt	-13.3%	5.2%	-11.4%
COC(=O)c1sc2nc(C)nc(SCC(=O)Nc3sccc3C(N)=O)c2c1C	?	nt	nt	nt	?	11.2µM*
CC(C)=CCCC1(C)C=Cc2c(O)c3c(c(CC=C(C)C)c2O1)OC12C(=CC4CC1C(C)(C)OC2(C/C=C(/C)C(=O)O)C4=O)C3=O (stereo not drawn)	nt	?	?	-3.5%	5.62µM*	nt
Cc1ccc(NC(=O)c2ccc(OCc3c(C)noc3C)cc2)nc1	?	nt	nt	nt	?	11.2µM*
CCN(CC)c1ccc(/C=C/c2ccccn2)cc1	nt	0.8%	i	nt	nt	nt
O=C(CNc1cc(S(=O)(=O)N2CCOCC2)ccc1N1CCOCC1)Nc1cccc(C(F)(F)F)c1	0.7	i	2.1%	nt	-10.3%	8.1%
Cn1c(CSc2ccccc2)c(C#N)c2ccccc21	18.4	nt	nt	-5.8%	36.4%	-6.5%
CC(C)COP(=O)(OCC(C)C)C(O)c1ccc(F)cc1 (stereo not drawn)	-99.7*	-17.0%	-7.0%	3.6%	48.7%	14.7%
CCOC(=O)c1ccc(NC(=O)CC2Sc3ccc(C(F)(F)F)cc3NC2=O)cc1 (stereo not drawn)	-65.4*	?	?	nt	-24.4%	nt
CS(=O)(=O)Nc1ccc(C2=NN(C(=O)C3CCCCC3)C(c3cccs3)C2)cc1 (stereo not drawn)	-62.2*	-21.2%	?	-1.6%	20µM*	4.8%
OCCCNc1ncnc2[nH]ncc12	-3.0	i	-5.9%	nt	-11.9%	-1.4%
C(=C\c1ccnc2ccccc12)/c1ccc(N2CCNCC2)cc1	nt	?	-16.7%	nt	nt	nt
COc1cccc(N2CCN(S(=O)(=O)c3ccc(-c4cc(C(F)(F)F)on4)s3)CC2)c1	18.8	-6.1%	-3.6%	nt	-10.6%	nt
CC1CN(CC(=O)NCCC2COc3ccccc3O2)Cc2cc(Cl)ccc2O1 (stereo not drawn)	nt	-7.2%	-3.1%	nt	-5.2%	nt
CC(C)C[C@H]1CN([C@@H](CC(C)C)CN2CCC[C@H]2CN2C(=O)C(=O)NC[C@@H]2Cc2ccc(O)cc2)C(=O)C(=O)N1CC1CCCCCC1	-17.0	i	5.1%	nt	4.6%	nt
COc1ccc(/C(C)=N/Nc2nc(C)cc(-c3ccccc3)n2)cc1	-93.5*	?	-28.5%	nt	?	10µM*
CN(C)c1ccc(CCC2C=Cc3ccccc32)cc1 (stereo not drawn)	nt	-3.5%	4.4%	nt	nt	nt
CC(=O)Nc1ccc(N=c2cc([N+](=O)[O-])cc(Cl)n2O)cc1	-85.0*	8.91µM*	?	-2.9%	0.3%	10µM*
SMILES	HCMV antiviral	Vaccinia mCherry	VACV Venus inh	FBPA Giardia inh	FMDV antiviral	HCV inh
COc1cccc(/C=N/Nc2cc(Cl)nc(C)n2)c1O	54.0	nt	nt	-6.9%	24.1%	0.1%
CCOC(=O)C(=CNc1cc(C)ccc1-n1cccc1)C(=O)OCC	-27.7	-1.8%	-11.4%	11.8%	?	-22.7%
Cc1cc2oc(C(=O)NCC(c3ccco3)N3CCCC3)c(C)c2cc1C (stereo not drawn)	9.7	?	?	nt	-8.4%	nt
Cc1ccc(N2C(=O)c3ccccc3C2Nc2ccc(S(=O)(=O)N3CCCCC3)cc2)nc1 (stereo not drawn)	10.9	i	-11.7%	-13.6%	28.5%	?
S=C(NCc1ccc2c(c1)OCO2)NC1CCN(Cc2ccccc2)CC1	-77.9*	?	-7.9%	5.9%	20.8%	?
Cn1nnnc1Sc1ncnc2scc(-c3ccccc3)c12	-67.1*	?	?	8.1%	22.4µM*	-2.8%
Cc1nc2ccccc2c2oc(C(=O)Nc3ccc(C(C)C)cc3)cc12	-68.2*	nt	nt	-1.9%	?	?
COCCCNC(=O)CSc1c2c(nc3ccc(Cl)cc13)CCCC2	71.6	10.2%	-23.5%	-5.0%	28.2µM*	?
COc1ccc(CCN2C(=O)CSC2c2ccc(OC)c(OC)c2)cc1OC (stereo not drawn)	1.8	nt	nt	0.3%	-29.5%	-29.5%
CN(C(=O)c1ccc(OCC=C(c2ccccc2)c2ccccc2)cc1)c1ccccc1I	nt	nt	nt	-0.9%	nt	nt
Cc1ccc(S(=O)(=O)N2CCC(C(=O)Nc3ccc(Oc4ccccc4)cc3)CC2)cc1	-33.4	-9.8%	-3.4%	nt	?	nt
CN(C)c1nc(OCCOC(=O)c2ccccc2)nc(N(C)C)n1	-19.5	nt	nt	-4.1%	-0.8%	25.1µM*
CC(=O)c1c(C)[nH]c(C(=O)OCC(=O)Nc2ccc(Cl)c(S(=O)(=O)N(C)C)c2)c1C	0.0	nt	nt	2.9%	28.2µM*	3.98µM*
COc1ccc(-n2c(=O)c(-c3cccs3)nc3cnc(OC)nc32)cc1	nt	nt	nt	4.0%	-6.6%	nt
Cc1c(Cl)cccc1-c1ccc(C(=O)Nc2ccc3oc(-c4cccnc4)nc3c2)o1	?	-15.4%[7.34 µM]	-11.4%[7.34 µM]	nt	?	nt
COC(=O)c1ccccc1NC(=O)CCCOc1cc(=O)n(C)c2ccccc12	-99.4*	i	-11.6%	nt	-24.5%	nt
Cc1c(Cl)cccc1NC(=O)CNC(=O)c1ccccc1F	?	-11.5%	-7.0%	3.2%	3.2%	30.9%
O=C(COC(=O)C1(c2ccccc2F)CCCC1)N1CCN(C(=O)c2ccco2)CC1	-32.0	-3.8%	-16.8%	-9.3%	nt	-4.0%
CC(C)CCn1nnnc1CN1CCN(c2ccc(F)cc2)CC1	-102.3*	-13.9%	-1.0%	0.5%	-10.5%	5.1%
O=C1ON=C(c2ccccc2)/C1=C/c1ccc(-c2ccccc2[N+](=O)[O-])o1	-98.1*	-28.2%	-25.6%	-24.7%	28.2µM*	0.7%
COc1ccc(N(CC(=O)NC2CC3CCC2C3)S(=O)(=O)c2ccc(C)cc2)cc1OC (stereo not drawn)	-34.0	11.2%	25.6%	-14.6%	47.5%	3.4%
NC(=O)CCCn1c(C(=O)c2ccc(Cl)cc2)c2ccc([N+](=O)[O-])cc2[n+]1[O-]	?	?	?	nt	-3.2%	?
COc1ccc(-c2c([C@H]3[C@@H]4C=CCC[C@@]4(C)C(=O)N3Cc3ccccc3)ccc3ccccc23)cc1OC	-60.3*	?	?	5.6%	?	-13.2%[8.37 µM]
Cn1nc(C(=O)NCc2ccc(Cl)cc2)c2c1-c1ccccc1S(=O)(=O)C2	-82.1*	-2.3%	-10.4%	nt	-19.9%	-3.3%
O=C(C1CCCN(c2ncnc3c2nc2n3CCCCC2)C1)N1CCN(c2ccc(F)cc2)CC1 (stereo not drawn)	-14.6	-4.8%	-21.4%	-6.7%	?	11.2µM*

Assay outcomes: PubChem BioAssay, National Center for Advancing Translational Sciences (NCATS)
